Shown are actives, neighbours in structure and some others; about 3.4% of the full set was active somewhere.
Tau ThT inhib: inhibitors of human tau fibril formation, thioflavin T binding; P10636; recombinant tau K18 P301L, heparin-induced fibrillization, ThT fluorescence; Potency, µM (top dose mostly 57.4 µM), without a hit: at the highest dose activity, negative = inhibition, most hits filed as inhibitors; 270,000 tested, 2.1% active; AID 1460; note: nearly all actives have a fitted effect of over 55% in size
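K18 P301L tau (15 uM + 0.24 uM Alexa 594-tagged), heparin 20 uM, NaOAc pH 7, 6 h 37 C; ThT 30 uM, 1 h RT, ex 450/em 510 nm.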
Tau fibril FP: tau fibrillization inhibition (FP); K18 P301L tau heparin fibrillization, Alexa594 FP, 6 h; Potency, µM (doses to about 57.7 µM), inactives show top-dose activity, negative = inhibition, actives largely listed as inhibitors; 280,000 tested, 0.39% active; note: nearly all actives have a fitted effect of over 55% in size
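Compound effects on tau fibrillization are measured by Alexa 594 fluorescence polarization (ex 555, em 632 nm). K18 P301L tau is used at 15 uM with 0.24 uM labeled tracer, and 20 uM heparin induces aggregation over 6 hr at 37 C.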
RGS12 GoLoco inh: RGS12 GoLoco-Gai1 interaction inhibition; Gai1:RGS12 GoLoco peptide FP, rhodamine, 10 min; Potency, µM (series often up to 61.6 µM), for inactives: at the top dose activity, negative = inhibition, most hits filed as inhibitors; 230,000 tested, 0.44% active; active = well fitted inhibition curve with a large enough effect, not every such curve was filed as active; inactive = no such curve, though single readings can be large or run the other way; note: nearly all actives have a fitted effect of over 30% in size
Target sequence (P63096 whole entry, looked up): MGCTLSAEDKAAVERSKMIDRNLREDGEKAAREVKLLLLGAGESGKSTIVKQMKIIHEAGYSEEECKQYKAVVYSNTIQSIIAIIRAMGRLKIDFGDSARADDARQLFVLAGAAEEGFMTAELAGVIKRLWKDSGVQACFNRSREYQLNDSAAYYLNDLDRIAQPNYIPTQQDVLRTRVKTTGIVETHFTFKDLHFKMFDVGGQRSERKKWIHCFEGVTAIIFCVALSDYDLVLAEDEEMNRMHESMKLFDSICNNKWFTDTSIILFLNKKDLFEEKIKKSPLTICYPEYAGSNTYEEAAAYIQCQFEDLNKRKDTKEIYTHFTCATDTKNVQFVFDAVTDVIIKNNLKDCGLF
KDM4E inh: JMJD2E (human) inhibition | Potency, µM (top dose mostly 57.1 µM), for inactives: at the highest dose activity change, negative = inhibition, most hits filed as inhibitors | B2RXH2 | JMJD2E catalytic domain, FDH-coupled NADH fluorescence (FDH is formaldehyde dehydrogenase) | 230,000 tested, 1.6% active | AID 2147; active = well fitted inhibition curve with a large enough effect, not every such curve was filed as active; inconclusive = small, poorly fitted or top-dose-only effect, or another doubt; inactive = no such curve, though single readings can be large or run the other way;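 note: 0% = wells with enzyme and -100% = buffer wells without enzyme; nearly all actives have a fitted effect of over 50% in size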
Target sequence (B2RXH2 1-337 limits assumed): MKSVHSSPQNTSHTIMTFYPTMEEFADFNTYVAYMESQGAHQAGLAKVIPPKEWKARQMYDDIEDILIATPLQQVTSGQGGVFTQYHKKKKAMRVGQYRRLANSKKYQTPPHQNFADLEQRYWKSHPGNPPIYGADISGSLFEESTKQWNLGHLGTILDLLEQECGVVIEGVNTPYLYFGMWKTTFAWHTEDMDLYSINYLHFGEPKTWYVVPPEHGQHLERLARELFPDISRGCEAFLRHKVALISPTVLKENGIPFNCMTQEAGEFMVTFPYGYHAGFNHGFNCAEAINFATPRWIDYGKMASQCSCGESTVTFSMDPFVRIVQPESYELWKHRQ
Tau fluor cs: counter-screen for tau fibril formation inhibitors; tau K18 P301L Alexa594 fluorescence, heparin fibrillization; Potency, µM (highest dose often 57.7 µM), for the others: at the highest dose activity change, negative = decrease; 280,000 tested, 0.93% active; AID 1463; note: nearly all actives have a fitted effect of over 55% in size
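Human tau K18 P301L (15 uM unlabeled, 0.24 uM Alexa 594-labeled) in 100 mM sodium acetate pH 7 with 20 uM heparin, 6 hr at 37 C. ThT 30 uM added, 1 hr ambient; Alexa 594 FP and total fluorescence read at 555/632 nm.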
Starred values were filed as active, the others as inactive; ? = inconclusive; / = no result given; ! = a repeat was not active; [ ] = remark or other dose. Unless noted, calls come from the whole dose curve; as a rule, active = well fitted curve in the direction sought with a large enough effect; inconclusive = small, poorly fitted or top-dose-only effect, or another doubt; inactive = no such curve, though single readings can be large; an effect the other way counts as inactive or inconclusive. Unless noted, % is set by controls: 0 for no effect and ±100 for the full control effect; potency is the fitted concentration of half-maximal effect.

SMILES	Tau ThT inhib	Tau fibril FP	RGS12 GoLoco inh	KDM4E inh	Tau fluor cs
CC(C)(C)C(=O)[C@@H]1[C@@H]2C(=O)N(c3ccc4c(c3)OCCO4)C(=O)[C@@H]2C2c3ccccc3C=CN21 (some centres undefined)	28µM*	?	-7%	-17%	?
O=C(N/N=C/C1=C(N2CCOCC2)C(=C\c2ccccc2)/CC1)Nc1ccccc1	?	0%	76%	-2%	-19%
CC(=O)C1=C(C)NC(=O)NC1c1ccccc1 (centres undefined)	-7%	-3%	6%	-1%	-7%
CCN1CCN(c2cc(C)c3cc(NC(=O)/C=C/c4ccc(C)cc4)ccc3n2)CC1	4.5µM*	10%	/	/	14µM*[quencher]
COC(=O)c1c(C)sc(-c2c(-c3ccc4c(c3)OCCO4)[nH]c3c2c(=O)n(C)c(=O)n3C)c1O	0%	?	/	/	?
CCN(CC)c1ccc2cc(C(=O)Nc3cccnc3N3CCOCC3)c(=O)oc2c1	18%	-1%	/	-3%	3%
CSc1cccc(NC(=O)N2CCN(S(=O)(=O)c3ccc4c(ccn4C)c3)CC2)c1	7%	?	/	/	-29%
COc1cccc(Cc2nc3ccccc3nc2SCC(=O)N2CCCc3ccccc32)c1	0%	4%	/	/	-6%
COc1ccc(CCNC(=O)Cn2c(=O)c3cccn3c3ccc(F)cc32)cc1OC	?	2%	/	/	-24%
Cc1cccc2cc(CN(Cc3ccco3)C(c3nnnn3CCc3ccccc3)C(C)C)c(=O)[nH]c12 (centres undefined)	-13%	2%	1%	18µM*	-6%
Cn1c(=O)oc2cc(S(=O)(=O)NCCC(=O)Nc3ccc(F)c(Cl)c3)ccc21	-14%	2%	/	/	-27%
Cc1onc(-c2c(F)cccc2Cl)c1C(=O)OCC(=O)c1c[nH]c2ccccc12	-3%	18µM*	3%	-9%	18µM*[quencher]
CCc1nn2c(=O)cc(COC(=O)c3ccccc3NC(=O)c3cccs3)nc2s1	6%	0%	/	/	2%
O=C1Nc2ccc(Br)cc2C1(O)Cc1ccccn1 (centres undefined)	2%	-5%	16%	-3%	-3%
CN(C)S(=O)(=O)c1ccc(C(=O)NCCSc2c(-c3ccc(Br)cc3)[nH]c3ccccc23)cc1	-6%	?	/	/	4.5µM*[quencher]
CCNc1ccc(N=Nc2c(C)n(C)n(-c3ccccc3)c2=O)cc1	16µM*	3%	21%	-1%	-11%
CCC(NC(C)C)C(O)c1ccc(O)c(O)c1 (centres undefined)	?	-11%	8%	13µM*	?
COc1ccc(C)cc1NC(=O)Cn1nc(N2CCN(c3ccccc3OC)CC2)ccc1=O	-14%	5%	/	/	-14%
CC1=NN(c2ccccc2)C(=O)/C1=C/C=C/c1ccccc1	16µM*	?	-3%	-3%	?
CN(C1=C(NC(=O)c2ccccc2)C(=O)c2ccccc2C1=O)C1CCS(=O)(=O)C1 (centres undefined)	14µM*	?	-5%	?	-27%
COc1ccc(Nc2nn3c(=O)c4cc5c(cc4nc3s2)OCO5)c(OC)c1	?	-8%	/	/	-30%
CSc1nc2c(sc3ccccc32)c(=O)n1Cc1ccc(C)cc1	-17%	-13%	/	/	?
O=C(/C=C/c1ccc(O)c(O)c1)O[C@H]1C[C@@](O)(C(=O)O)CC(O)C1O (some centres undefined)	-13%	-8%	-4%	16µM*	-12%
Cc1cc(C)c2ccc(N)nc2c1O	-2%	4%	10%	25µM*	-4%
O=C(/C=C/c1ccc(Cl)cc1Cl)n1cccn1	7.9µM*	?	-6%	8%	-7%
SMILES	Tau ThT inhib	Tau fibril FP	RGS12 GoLoco inh	KDM4E inh	Tau fluor cs
Cc1cccc(C)c1NC(=O)c1ccc(-c2ccc(Cl)cc2Cl)o1	-11%	-3%	-4%	-27%	-12%
CN1CCN(c2ccc(NC(=O)c3cccc(OCc4ccccc4)c3)cc2)CC1	?	?	8%	5%	14µM*[quencher]
CCOC(=O)c1ccc(NC(=O)Cn2nc(C)c3nn(-c4ccc(Cl)cc4)c(C)c3c2=O)cc1	0%	9%	/	/	-8%
CC(=O)Nc1ccc(NC(=O)CC2Sc3ccccc3NC2=O)cc1 (centres undefined)	-4%	-2%	/	/	0%
COC(=O)CN1C(=O)CSc2ccc(S(=O)(=O)Nc3cccc(C)c3)cc21	0%	5%	/	/	-10%
Cc1cc(C)c(NC(=O)CCN2C(=O)c3ccccc3Sc3ncccc32)c(C)c1	1%	1%	/	/	1%
Cc1ccc(C(=O)O)cc1N=Cc1cc(Br)cc(Br)c1O	14µM*	-21%	23%	?	-10%
OCc1ccnc2c(O)cccc12	?	-6%	-7%	?	?
Cc1ccc(Cn2c(/C=C/c3ccco3)nc3ccccc32)cc1	25µM*	?	157%	?	?
O=C(CCS(=O)(=O)c1nc(-c2ccc3c(c2)OCO3)cc(C(F)(F)F)n1)Nc1ccccc1C(F)(F)F	-11%	-4%	/	/	-13%
Cc1ccccc1C(=O)n1nc(-c2ccco2)nc1NCc1cccs1	-17%	-5%	/	/	?
O=C(COc1cccc2cccnc12)N/N=C/c1ccc(O)cc1	?	-3%	6%	-29%	-8%
COc1ccc(Nc2ncc(C(=O)Nc3cc(Cl)c(OC)cc3OC)c3ccccc23)cc1	-20%	?	/	/	?
Cc1ccc(OCCCN2C(=O)C(=O)c3cccc(C)c32)cc1	?	3%	-12%	1%	-12%
O=C(Nc1ccc(Nc2ccccc2)cc1)c1ccc(Br)o1	8.9µM*	?	-3%	-14%	14µM*[quencher]
CCOc1ccc(Sc2cc(C(=O)NC(C)CC)c3ccccc3n2)cc1 (centres undefined)	-5%	-8%	/	/	-20%
CCN(CC)c1ccc(NC(=O)CCCCCN2C(=O)c3ccccc3C2=O)cc1	?	?	22µM*	3%	-25%
CN(C)c1ccc(/C=N/NC(=O)c2ccccc2)cc1	?	-9%	3%	-13%	-17%
O=C(NNC(=S)Nc1ccc(Cl)c(Cl)c1)c1cccc([N+](=O)[O-])c1	/	?	6%	-9%	1.8µM*[quencher]
N#Cc1c(N)oc(-c2ccco2)c1-c1ccco1	14µM*	-6%	20%	1.6µM*	?
COc1ccc(N/C=C/C(=O)c2ccc3c(c2)OCO3)cc1OC	5µM*	-5%	-8%	-17%	?
CCCCn1cc(S(=O)(=O)c2ccc(CC)cc2)c(=O)c2cc(F)c(N3CCCC(C)C3)cc21 (centres undefined)	-9%	-6%	/	/	1%
CN(C)c1ccc(NC(=O)Cn2cc(S(=O)(=O)Cc3ccccc3Cl)c3ccccc32)cc1	?	17%	/	/	11µM*[quencher]
